Shown are actives, neighbours in structure and some others; about 4.5% of the full set was active somewhere.
TPT1 inh: C. albicans TPT1 enzyme inhibition; recombinant caTPT1, FP RNA substrate dephosphorylation; inhibition, % at 5 µM; 300,000 compounds, 0.81% hits;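 active = inhibition above the mean of all tested compounds plus 3 SD, set per screening campaign, cut at about 24% in these data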;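 also: plate controls were DMSO alone for no effect and ferristatin control at 100 nM for full effect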
NR3A LBD binder: modulates the human NR3A ligand-binding domain; NR3A LBD differential scanning fluorimetry, Tm shift; 0% = protein alone, 100% = glycine-bound protein; Tm shift relative to glycine control, % at 25 µM; 340,000 compounds, 2.5% hits; AID 1259313;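 active = melting temperature shift of at least 10% of the positive control shift, at one fixed dose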
Rpn11 block: inhibitors of human proteasome Rpn11. O00487. human 26S proteasome, Ub4-pepOG fluorescence polarization; 20S core pre-blocked with epoxomicin. inhibition, % at 20 µM. 360,000 compounds, 0.59% hits;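 active = inhibition at 20 µM, scaled to each plate's controls, above about 33%, limit read from the data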
EBNA-1 inh: blocks EBNA-1 binding to DNA | EBNA-1 DNA binding, fluorescence polarization | 300,000 compounds, 0.34% hits | inhibition, % at 14.8 µM; in the data active = inhibition above about 28%
ZTA counter: blocks Epstein-Barr virus ZTA, an EBNA-1 counter-screen | P03206 | ZTA-DNA binding, fluorescence polarization | inhibition, % at 11 µM | 320,000 compounds, 0.15% hits; in the data active = inhibition above about 33%
Target sequence (P03206 whole entry, looked up): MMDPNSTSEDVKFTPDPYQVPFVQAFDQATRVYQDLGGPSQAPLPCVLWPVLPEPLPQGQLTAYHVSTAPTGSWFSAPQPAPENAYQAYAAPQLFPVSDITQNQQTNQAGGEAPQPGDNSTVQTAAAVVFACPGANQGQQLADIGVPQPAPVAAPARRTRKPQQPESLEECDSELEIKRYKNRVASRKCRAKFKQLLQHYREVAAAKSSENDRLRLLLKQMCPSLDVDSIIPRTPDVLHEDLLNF
dFosB activator: enhances mouse delta FosB homodimer DNA binding; purified delta FosB, TAMRA-CDK5 oligo fluorescence polarization; percent of positive-control signal above neutral wells; activation, % at 25 µM; 340,000 compounds, 0.99% hits; AID 493131;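 active = mean activation above about 17%, with every replicate also reaching it, limit read from the data, passing the limit was not always enough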
An asterisk follows results filed as active; ? = inconclusive; . = no result given.

SMILES	TPT1 inh	NR3A LBD binder	Rpn11 block	EBNA-1 inh	ZTA counter	dFosB activator
CCNS(=O)(=O)c1ccc(CCC(=O)N2CCc3ccccc3C2)cc1	2	-1	-4	-3	-5	-4
COc1cc(C(=O)Nc2ccc(NC(=O)c3cccc(Cl)c3)nc2)cc(OC)c1OC	.	27*	4	.	.	-5
O=C(NCCc1ccc(C(F)(F)F)cc1)C1CCC(=O)N(CCc2cccc(F)c2)C1 (stereo not given)	1	14*	0	1	16	-4
Cn1ccnc1C(=O)Cc1ccc([N+](=O)[O-])cc1	-1	0	0	5	11	.
Cc1ccc(NC(=O)CN2CCN(S(=O)(=O)c3ccc(F)cc3)CC2)cc1C	.	-1	-4	.	-2	-10
CN(CC(=O)Nc1ccc(F)cc1)S(=O)(=O)c1ccc2c(c1)c(=O)n(C)c(=O)n2C	2	10*	0	12	3	-4
Cc1ccc(Nc2nc(N/N=C\c3ccc4c(c3)OCO4)nc(N3CCOCC3)n2)cc1	-3	-2	5	3	11	60*
Cc1ccc2c(c1)sc(C)[n+]2CCCS(=O)(=O)[O-]	-1	-1	-1	-9	-5	-6
COc1ccc(/C=C/C(=O)Nc2ccc3c(c2)CCC3)cc1OC	-2	-4	-2	-2	-6	1
Cc1ccc2nc(-c3ccc(NC(=O)COC(=O)c4cncc(Br)c4)cc3)sc2c1	.	4	26	.	.	-4
O=C1/C(=C/c2cccs2)SC(=S)N1NS(=O)(=O)c1ccccc1	3	-3	4	4	3	-2
O=c1cc(NS(=O)(=O)c2ccccc2)nc(SCc2ccc(Cl)cc2)[nH]1	-3	20*	-3	6	20	6
Nc1nonc1-n1nnc(C(=O)N/N=C/c2ccncc2)c1CSc1ccccc1	0	11*	-2	-5	1	-6
COc1ccc(NS(=O)(=O)c2cccc(NC(=O)CCC(=O)c3cccs3)c2)cc1	2	-3	-2	-11	-10	-11
CCOC(=O)c1cn[nH]c1NC(=S)Nc1ccc(OC)cc1	-1	-11	-2	6	-13	3
CCc1nc2c(OCCOc3ccccc3)cccn2c1N(C)C(=O)c1ccc(C)cc1	.	.	10	.	.	.
O=C(CSc1nc2ccccc2c(=O)n1-c1ccc(F)cc1F)c1c[nH]c2ccccc12	4	19*	-1	20	11	-1
O=C(CSc1nnc2c(n1)[nH]c1ccc(S(=O)(=O)N3CCOCC3)cc12)Nc1ccc(F)c(F)c1	-1	35*	-3	9	7	?
O=C(/C=C\c1ccc(-c2cccc([N+](=O)[O-])c2)o1)N1CCOCC1	2	2	-1	-6	2	3
CN1CC(C(=O)Nc2ccc(F)c(Cl)c2)CC1=O (stereo not given)	3	-1	0	5	-6	-4
O=C(/C=C/c1cccnc1)/C=C/c1cccnc1	.	-1	8	.	.	7
C#CCOCCOCCOCCNc1nc(N2CCN(C(=O)[C@H]([C@@H](C)CC)n3cc([C@@H](N)CC(C)C)nn3)CC2)nc(N2CCN(C(=O)[C@H](CCCCN)n3cc([C@@H](N)C(C)CC)nn3)CC2)n1 (stereo not given in full)	1	1	-3	-7	3	?
CSCCC(NS(=O)(=O)c1ccc(Cl)cc1)C(=O)OCC(=O)c1c(C)[nH]c2ccccc12 (stereo not given)	1	17*	-3	-13	0	-13
Cc1nn(C)c(C(=O)Nc2cccc(CN3CCOCC3)c2)c1Br	-1	0	3	8	-13	-2
CCN1C(=O)/C(=C\C(=O)c2cccs2)c2cc(Br)ccc21	-6	32*	3	-7	-17	-11
SMILES	TPT1 inh	NR3A LBD binder	Rpn11 block	EBNA-1 inh	ZTA counter	dFosB activator
CC(C)N1CCc2c(sc(NC(=O)c3ccc([N+](=O)[O-])o3)c2C(N)=O)C1	1	.	-6	3	-6	5
O=C(CSc1ccc(-c2nc3ccccc3[nH]2)cn1)Nc1ccc(S(=O)(=O)NC2CC2)cc1	-1	21*	9	-11	4	-7
COc1cc(/C=C(\C(=O)O)c2ccc(S(=O)(=O)N3CCCC3)s2)cc(OC)c1	.	2	-8	.	.	-10
CCc1ccccc1NS(=O)(=O)c1ccc2[nH]cc(C(=O)NC3CCCC3)c(=O)c2c1	-3	11*	7	7	7	-23
Cc1cccc(C(C(=O)NC2CCCCC2)N(Cc2cccnc2)C(=O)c2csnn2)c1 (stereo not given)	-1	0	1	-8	1	-8
CCCCOC(=O)c1nc(Cl)c(Cl)c(N)c1Cl	4	13*	-5	-10	-16	-3
N#Cc1nc(Cl)c(Cl)c(NN)c1Cl	-1	-1	-4	-7	6	3
